# In PubChem BioAssay (NCI):
# Compounds without any hit were thinned out: in the full panel of roughly 83,000, 20% have a hit.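 Growth was measured after 48 h exposure to one concentration of compound in 96-well plates. Values under 10 count as active.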 A number with no mark means an inactive call. The source made the active and inactive calls.
# System: HOP-92 NSCLC
# Assay: NCI-60 one-dose screen, 48 h (100 = growth as untreated, 0 = no growth, -100 = all killed)
# Conditions: 10 µM unless noted
row,SMILES,growth
1,C=CCC(=O)N[C@H](/C=C/C(=O)O)Cc1ccc(-c2cc(Cl)cc(Cl)c2)cc1,96.4%
2,CCN1CCN(c2cc(C)nc(N(CCCNc3ccnc4cc(Cl)ccc34)Cc3cccs3)n2)CC1,11.6%
3,COC(=O)CCCNc1c(-c2c(O)c(O)cc3c(O)c(-c4c(C)cc5c(-c6nc7ccccn7c6NCCCC(=O)OC)c(O)c(O)cc5c4O)c(C)cc23)nc2ccccn12,55.3%
4,Cn1ncc(Cl)c1-c1cc(C(=O)N[C@H](CN)Cc2ccc(F)c(F)c2)oc1Cl,-58.5% (active)
5,O=c1[nH]c(N2CCOCC2)nc2scc(-c3ccccc3)c12,79.7%
6,Cc1cc2c(-c3nc4ccccn4c3NC3CCCCC3)c(O)c(O)cc2c(O)c1-c1c(C)cc2c(-c3nc4ccccn4c3NC3CCCCC3)c(O)c(O)cc2c1O,-3.03% (active)
7,CC(C)C1CCC(C)C(C2(C#N)C(N)=NC(N)=C2C#N)C1=O (centres undefined),88.9%
8,Cc1cc(N2CCCC2)nc(N(CCCNc2ccnc3cc(Cl)ccc23)Cc2ccc3c(c2)OCO3)n1,-36% (active)
9,[2H]C1([2H])[C@H](C)O[C@H](C)C([2H])([2H])N1c1ccc(NC(=O)c2cccc(-c3ccc(OC(F)(F)F)cc3)c2C)cn1,8.86% (active)
10,Cc1cc2c(-c3nc4ccccn4c3NC34CC5CC(CC(C5)C3)C4)c(O)c(O)cc2c(O)c1-c1c(C)cc2c(-c3nc4ccccn4c3NC34CC5CC(CC(C5)C3)C4)c(O)c(O)cc2c1O,-9.41% (active)
11,CC[C@H](Nc1ncnc2nc[nH]c12)c1nc2cccc(F)c2c(=O)n1-c1ccccc1,49.2%
12,COC(=O)C1=C(C(=O)OC)C23C=C(C)C1C2=C(C)C1(CC1)[C@@](C)(O)C3=O (some centres undefined),-19.3% (active)
13,c1ccc2c(c1)CCN(NCCN1CCCC1)C2,80.4%
14,Cc1cc(N(CCNc2ccnc3cc(Cl)ccc23)Cc2cccs2)nc(Cl)n1,-27.9% (active)
15,COc1cc(-c2nc(C(=O)Nc3ccc(C)cc3)nn2-c2ccc(F)c(F)c2)cc(OC)c1OC,114%
16,O=C(Cn1c(=O)ccn(CCCCCCCCOc2ccc(Br)cc2)c1=O)Nc1ccc(Oc2ccc(Cl)cc2)cc1,22.4%
17,Cc1ccc(-c2cc3c(SCC(=O)Nc4cc(C(F)(F)F)ccc4Cl)nccn3n2)cc1,28.6%
18,CCCc1cc2cc(-n3nc(C)c4c3CC(C)(C)CC4=O)cc(NC3CCC(O)CC3)c2c(=O)[nH]1 (centres undefined),-25.7% (active)
19,COc1ccc(C(=O)c2cc(OC)c(OC)c(OC)c2)cc1/C=C/C(=O)c1ccc(F)cc1,69.2%
20,CC(C)=CCc1cc2c(cc1O)C1=C(C(=O)C3=C(C1=O)S(=O)(=O)CCN3)C(C=C(C)C)O2 (centres undefined),-11.7% (active)

row,SMILES,growth
1,CN1CCN(c2nc(NCCNc3ccnc4cc(Cl)ccc34)c3ccccc3n2)CC1,53%
2,COc1ccc(CCCc2c3[n+](cc4c(OC)c(OC)ccc24)CCc2cc4c(cc2-3)OCO4)cc1,77.8%
3,N#Cc1cc2[nH]c3ccc(OC(F)(F)F)cc3c2oc1=O,104%
4,CCN1CCN(CCCN(C[C@H]2Cc3ccccc3CN2)[C@H]2CCCc3cccnc32)CC1,60.3%
5,Clc1ccc2c(NCCCNCc3ccc4c(c3)OCO4)ccnc2c1,47.4%
6,Cc1cc(N2CCOCC2)nc(N(CCNc2ccnc3cc(Cl)ccc23)Cc2cccs2)n1,15.6%
7,CCN1CCN(c2cc(C)nc(N(CCCNc3ccnc4cc(Cl)ccc34)Cc3ccc4c(c3)OCO4)n2)CC1,-24.9% (active)
8,COc1cc(-c2cc(-c3ccc(Nc4ccnc5cc(Cl)ccc45)cc3)nc(N3CCOCC3)n2)cc(OC)c1OC,85.8%
9,COC(=O)C1CCc2sc3ncnc(Nc4cn[nH]c4C(=O)Nc4ccc(CN5CCN(C)CC5)cc4)c3c21 (centres undefined),-29.2% (active)
10,CO/C=C/C(=O)c1cc2cnc3c(=N)cc(NC(=O)C(C)C)c([nH]1)c23,-16% (active)
11,CCN1CCN(c2nc(C)cc(N(CCNc3ccnc4cc(Cl)ccc34)Cc3ccc4c(c3)OCO4)n2)CC1,-4.69% (active)
12,N#CC(C#N)=NO,94%
13,C=CC(=O)N(C)[C@H]1C[C@H]2OC(C)(C1OC)n1c3ccccc3c3c4c(c5c6ccccc6n2c5c31)C(=O)NC4 (some centres undefined),-21.8% (active)
14,Cc1ccc(NC(=O)NC(=O)CSc2nc3ccccc3nc2C)cc1,36.1%
15,C=CCn1c(=O)c2cnc(Nc3ccc(N4CCN(C)CC4)cc3)nc2n1-c1cccc(C(C)(C)O)n1,49.2%
16,Clc1ccc2c(NCCNc3nc(N4CCCC4)nc4ccccc34)ccnc2c1,-1.92% (active)
17,Clc1ccc(/C=C/c2cc(N3CCOCC3)c3cc(Cl)c(Cl)cc3n2)cc1,96.6%
18,Nc1ncnc2c1ccn2-c1cccc(NC(=O)c2ccc(N3CCOCC3)c(C(F)(F)F)c2)c1,20.5%
19,CC12O[C@H](C[C@@H](OC(=O)CCC(=O)O)[C@H]1O)n1c3ccccc3c3c4c(c5c6ccccc6n2c5c31)C(=O)NC4=O,7.85% (active)
